The structures appear in SMILES notation. Where “and” joins values, the source holds several entries; their conditions need not be identical. Equal values may be shown once. This is part of a sample that, as a whole, favours compounds with a hit. Of some 83,000 tested, about 20% had one in any assay.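 Negative percent growth values reflect cell death: -40 means 40% of the cells present at the start died, and -100 means all died.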 Calls of active or inactive are those of the source. The calls were made as follows: active = growth percent below 10; inactive = the rest.

This test concerns MDA-MB-435 melanoma. Briefly: NCI-60 one-dose screen, 48 h (100 = growth as untreated, 0 = no growth, -100 = all killed). As to conditions: 10 µM unless noted.
For `c1ccc(-c2cn3c(-c4c[nH]c5ccccc45)csc3n2)cc1`, the growth was 74.7% (inactive).
In the case of `O=C(/C=C/c1ccccc1Cl)Nc1ncc(Cc2cc(Cl)ccc2Cl)s1` it was -26.6% (active).
Consider `O=C(CCCCCCNC(=O)c1csc(Br)n1)NO`, for which the growth is 12% (inactive).
As for `CCOC(=O)c1cnc2c(-c3ccc(Cl)c(Cl)c3)cnn2c1`, the figure is -20.3% (active).
As for `Cc1csc(/N=C(N)/N=C(\N)c2cccc(Br)c2)n1`, the figure is 46.2% (inactive); as for `CN1CCN(c2ccc(Nc3nc(NCCNC(=O)c4ccccc4)c4sccc4n3)cc2)CC1`, 59.3% (inactive).
As for `C#Cc1cc(OC)c(C(=O)Nc2ccc(F)cc2C(=O)Nc2cccc(S(=O)(=O)C(F)(F)F)c2)cn1`, the figure is 10.2% (inactive); as for `CCCN1C=C/C(=C\C(=O)n2ccc3ccccc32)c2ccccc21`, 93% (inactive); as for `CNC(=O)c1cc(-n2ccc3cc(NC(=O)Nc4ccc(N5CCN(C)CC5)c(C(F)(F)F)c4)ccc32)ccn1`, 22.5% (inactive).
Consider `Fc1cc(F)cc(NNC(=S)c2ccccc2)c1`, for which the growth was 64% (inactive).
Regarding `CCCCCCCCCCCC(=O)NC(C)(C)C(=O)N1CCCC1C(=O)NC(C)(C)C(=O)NC(C)(C)C(=O)N1CCCC1C(=O)NC(C)(C)C(=O)NC(C)(C)C(=O)N1CCCC1C(=O)NC(C)C(=O)NCCC(=O)NC(C)C(=O)NC(C)(C)C(=O)NC(C)(C)C(=O)NC(C)(C)C(=O)NCCC(=O)NC(C)(C)C(=O)NC(C)(C)C(=O)NC(C)(C)C(=O)NC(C)C(=O)NCCC(=O)O` (stereo unspecified), the growth is -89.9% (active).
In the case of `CC[C@]12C=CCN3CC[C@@]4(c5ccc(OC)cc5N(C)[C@H]4[C@@](O)(C(=O)OC)[C@@H]1OC(=O)CCN1CCc4ccccc4C1)[C@@H]32` it was 95.6% (inactive).
In the case of `O=C(CCCCCCNC(=O)C(O)(O)C(F)(F)F)Nc1ccc(-c2ccccc2)cc1` it was 7.66% (active); in that of `Brc1cccc(-c2cc(-c3cnc4c(c3)OCCO4)n[nH]2)c1`, -29.3% (active); in that of `CS(=O)(=O)c1ccc(/C(=N/N=C(N)N)c2ccc(Cl)cc2)cc1`, 8.68% (active).
In the case of `CCN1CCN(c2ccc(NC(=O)Nc3ccc4c(ccn4-c4ccnc(C(=O)NC)c4)c3)cc2C(F)(F)F)CC1` it was 70.4% (inactive); in that of `Cc1ccc2c(n1)C(=O)C(Cl)=C(Nc1ccc(C#N)cc1)C2=O`, 99.5% (inactive); in that of `NS(=O)(=O)c1ccc(Nc2nc(Nc3ccccc3)nc(N3N=C(c4ccc(Cl)cc4)CC3c3ccc(Cl)cc3)n2)cc1` (stereo unspecified), 39.1% (inactive).
Turning to `COC(=O)c1cccc(NC2=C(Cl)C(=O)c3nc(C)ccc3C2=O)c1`, the growth was -38.6% (active).
As for `C#CCN(C)CCCOc1ccc(NCc2ccc(/C=C/C(=O)NO)cc2)cc1Cl`, the figure is -25.3% (active); as for `Cc1nc(N)sc1-c1csc(Nc2ccc(C(F)(F)F)cc2)n1`, 37.8% (inactive); as for `COc1ccc(-c2nc(C#N)c(N3CCC(S(=O)(=O)N4CCOCC4)CC3)o2)cc1`, 99.3% (inactive).
Regarding `O=C(CCCCCCN1CC(=O)N2[C@@H](c3ccc(Cl)s3)c3[nH]c4ccccc4c3C[C@H]2C1=O)NO`, the growth was 23.9% (inactive).
As for `C#C[C@]1(O)CC[C@H]2[C@@H]3CC=C4c5sc(N(C)c6ccccc6)nc5CC[C@]4(C)[C@H]3CC[C@@]21C`, the figure is 89.9% (inactive); as for `COc1ccc(/C=N/NC(=O)c2c(N)nn(C)c2Nc2ccccc2)cc1Oc1ccccc1`, 101% (inactive).
As for `CCOC(=O)c1cccc(NC2=C(Cl)C(=O)C(C)=C(C)C2=O)c1`, the figure is 104% (inactive); as for `Cc1ccc(NC(=O)Nc2nc3ccc([N+](=O)[O-])cc3s2)cc1`, -7.46% (active); as for `Oc1[nH]c2ccc(Cl)cc2c1N=Nc1nc(N=Nc2c(O)[nH]c3ccc(Cl)cc23)nc(N2CCOCC2)n1`, 63.5% (inactive).
As for `C[C@H](Nc1ncnc2ccc(-c3cnc(Cl)c(NS(C)(=O)=O)c3)cc12)c1ccccc1`, the figure is -40% (active); as for `Brc1ccc(-c2cc(-c3ccc4c(c3)OCCO4)n[nH]2)s1`, -38.1% (active).
As for `C/C=C/CC(C)C(O)[C@H](NC(=O)[C@@H]1CCCN1C(=O)[C@](C)(CC)NC(=O)CCCCCCCCC)C(=O)N[C@@](C)(CC)C(=O)N[C@@H](CCC(N)=O)C(=O)N[C@H](CCC(N)=O)C(=O)NC(C)(C)C(=O)NC(C)(C)C(=O)N[C@@H](CCC(N)=O)C(=O)N[C@H](CC(C)C)C(=O)N[C@H](CO)CC(C)C` (stereo partly specified), the growth is 17.4% (inactive) and -95.1% (active).
